Screens as filed in PubChem.
NS1 function inh: influenza NS1 inhibition | AID 2326 | 0.4% of 270,000 active | Potency, µM (titrated, usually from 46.1 µM), without a hit: at the highest dose activity, positive = more growth; calls by dose curve; note: actives are rising curves; nearly all actives have a fitted effect of over 50% in size
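A cell-based growth assay was used: compounds that relieve NS1-induced slow growth of budding yeast raise OD600. Assay medium was yeast nitrogen base with ammonium sulphate and -URA supplement, pH 6.0, with 2% galactose.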
Pf growth 48h: inhibits P. falciparum growth in the first generation, 48 h; P. falciparum luciferase growth in erythrocytes, 48 h; Potency, µM (series often up to 28.7 µM), inactives show top-dose activity change, negative = inhibition, most hits filed as inhibitors; 5.9% of 310,000 active; AID 504832; note: % is set by controls: 0 for no effect and ±100 for the full control effect
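Luciferase-expressing P. falciparum in infected erythrocytes (2% hematocrit, 0.1% parasitemia final) in RPMI 1640/0.5% Albumax were exposed to compound for 48 hours at 37 C, 5% CO2; growth read as luminescence.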
RE007 growth inh: less growth of the S. pombe RE007 Vpr strain. S. pombe RE007 Vpr strain, BacTiter-Glo ATP luminescence, 24 h. Potency, µM (highest dose often 92.2 µM), for inactives: top-dose activity change, negative = less growth, actives largely listed as inhibitors. 0.21% of 360,000 active; active = well fitted falling curve with a large enough effect; inconclusive = small, poorly fitted or top-dose-only effect; inactive = no such curve, though single readings can be large or run the other way; note: % is set by controls: 0 for no effect and ±100 for the full control effect; nearly all actives have a fitted effect of over 50% in size
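Fission yeast strain RE007, carrying one chromosomally integrated HIV-1 vpr copy, was seeded at OD 0.01 in PMG+AL medium with 23 nL pinned compound. After 24 h at 30 °C and 99% humidity, viability was read by BacTiter-Glo luminescence.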
Pf growth 96h: inhibits malaria parasite growth, 96 h; P. falciparum luciferase reporter growth, 96 h; Potency, µM (top dose mostly 28.7 µM), without a hit: at the top dose activity change, negative = inhibition, usual class: inhibitors; 6.9% of 320,000 active; AID 504834; note: % is set by controls: 0 for no effect and ±100 for the full control effect
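Plates of compound plus infected erythrocytes (2% hematocrit, 0.05% parasitemia final) incubate 96 hours, 37 C, 5% CO2. Detection reagent added; reduced luminescence from the parasites' luciferase reporter flags inhibition.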
SARS PLP yeast: inhibitors of SARS-CoV papain-like protease in yeast | S. cerevisiae expressing SARS-CoV PLpro, growth rescue | Potency, µM (top dose mostly 32.9 µM), for the others: top-dose activity, positive = growth rescue, usual class: activators | 0.19% of 330,000 active | AID 485353; calls by dose curve; note: 0% is about no effect; nearly all actives have a fitted effect of over 55% in size
* hit, by the source's call; ? = inconclusive; . = no result given; [ ] = dose if it differs, or a comment. Shown are actives, neighbours in structure and some others; about 9.5% of the full set was active somewhere. Unless noted, calls come from the whole dose curve; as a rule, active = well fitted inhibition curve with a large enough effect; inconclusive = small, poorly fitted or top-dose-only effect, or another doubt; inactive = no such curve, though single readings can be large or run the other way. Potency is the fitted concentration of half-maximal effect.

SMILES	NS1 function inh	Pf growth 48h	RE007 growth inh	Pf growth 96h	SARS PLP yeast
CCOc1ccccc1CNC(=O)CCc1cn(CC)c2ccccc12	-1%	15µM*	-14%	3%	-2%
CCOC(=O)/C(=C/C=C/c1ccccc1)NC(=O)c1ccccc1	-15%	17%	28%	10µM*	-1%
Cc1nnc(SC(C)C(=O)Nc2ccc(S(=O)(=O)N3CCCCCC3)cc2)s1 (stereo unspecified)	-12%	12µM*	-4%	.	-4%
CCC(C)NC(=O)c1ccc(N2CC3CC(C2)c2cccc(=O)n2C3)c(NC(=O)c2ccc(Br)o2)c1 (stereo unspecified)	14%	?	-4%	9.3µM*	-4%
CC(C)n1nnnc1SCC(=O)Nc1cccc(F)c1	-8%	21%	2%	-3%	3%
COc1ccc2c(c1)C(C)=CC(C)(C)N2C(=O)CSc1nnc(-c2ccc(C)cc2)o1	1%	9.3µM*	6%	-2%	-15%
NC(=O)[C@H](Cc1cc2ccccc2s1)NC(=O)[C@@H]1CC2(CC(c3cccc(NC(=O)[C@@H]4CCC(=O)N4)c3)=NO2)CN1C(=O)c1ccccc1 (stereo partly specified)	-1%	13µM*	11%	10µM*	5%
Cc1ccc(NC(=O)CCN2CCC(Cc3ccccc3)CC2)cc1	-3%	7.4µM*	-6%	10µM*	-1%
CCOC(=O)CSc1nnc(Cn2c(=O)sc3ccccc32)n1-c1ccccc1C	-2%	4%	10%	15µM*	-9%
CCC(C(=O)C(C)C(O)C(C)CCc1ccc(C)c(O)c1C(=O)O)C1OC(CC)(C2CC[C@@](O)(CC)C(C)O2)CC1C (stereo partly specified)	.	0.38µM*	.	0.38µM*	.
Cc1ccc(N2C(=O)CC(Cc3cccc(C)c3)C2=O)cc1 (stereo unspecified)	2%	10%	-26%	0.29µM*	0%
COc1cccc(N2CCN(S(=O)(=O)c3ccc4c(c3)N(C(C)=O)CCO4)CC2)c1	12%	-7%	0%	?	?
COC(=O)COc1cccc(NC(=O)c2ccccc2)c1	-30%	16%	-10%	41%	-1%
CCN1/C(=C/c2ccc3cc(C)ccc3[n+]2CC)Sc2ccccc21	-47%	0.59µM*	?	13%	-100%
O=C1c2cccc3cccc(c23)C(=O)N1CCN1CCN(C(=S)Nc2ccccc2)CC1	12%	42%	-9%	15µM*	8%
O=C(Cc1ccc(-c2ccccc2)cc1)OCC(=O)N1CCCC1=O	.	?	-2%	-28%	-1%
CCCN(CC(=O)Nc1ccccc1C)C(=O)c1ccc(S(=O)(=O)N2CCCCCC2)cc1	3%	?	-1%	?	2%
Cc1ccc(C)c(S(=O)(=O)N2CCN(C(=O)c3ccc(OCc4c(C)noc4C)cc3)CC2)c1	.	?	-8%	?	4%
COc1ccccc1C(c1nnnn1C(C)(C)C)N1CCN(C(=O)c2ccco2)CC1 (stereo unspecified)	1%	4.7µM*	23%	?	3%
Cc1cc(C)cc(OCC(=O)Nc2ccccc2N2CCCCC2)c1	6%	3%	11%	.	-3%
O=C(Nc1ccc([N+](=O)[O-])cc1)C(Cc1ccccc1)N1C(=O)c2cccc3cccc(c23)C1=O (stereo unspecified)	?	5.2µM*	-6%	?	2%
COc1ccc(CNC(=O)/C=C/c2ccc(S(=O)(=O)N3CCOCC3)cc2)cc1	.	?	29%	-22%	0%
Cc1ccccc1NC(=O)CSc1nnc(NC(=O)c2ccco2)s1	9%	24%	17%	3%	-6%
O=C(O)CCS(=O)(=O)c1cc(Br)cc2c1N(C(=O)C1CC1)CC2	.	?	1%	?	0%
CCOc1ccccc1-c1cc(C(=O)Nc2ccc(C(=O)O)cc2)c2ccccc2n1	11%	?	9%	10µM*	-3%
SMILES	NS1 function inh	Pf growth 48h	RE007 growth inh	Pf growth 96h	SARS PLP yeast
COc1cc(C(=O)Nc2ccc(NC(=O)c3ccccc3)nc2)cc(OC)c1OC	9%	5.2µM*	1%	29%	-4%
COc1ccc(C2=Nc3nc(-c4ccccc4)cn3C(c3ccc(OC)cc3)C2)cc1 (stereo unspecified)	24%	2.9µM*	0%	?	-3%
FC(F)(F)c1cccc(Cn2c3[n+](c4ccc(C(F)(F)F)cc42)CCCCC3)c1	-2%	4.1µM*	-20%	?	1%
O=C(CSc1nc2ccccc2c(=O)n1CC1CCCO1)Nc1ccccc1Cl (stereo unspecified)	2%	-24%	5%	?	-8%
Cc1cccc(C(=O)Nc2ccc(S(=O)(=O)Nc3nc(C)cc(C)n3)cc2)c1	2%	-9%	4%	?	-4%
c1ccc(SCc2cn(C[C@H]3CC[C@@H]([C@@H]4CC[C@H](Cn5cc(CSc6ccccc6)nn5)O4)O3)nn2)cc1	3%	-15%	-8%	15µM*	-5%
CC(C)(C)c1ccc(-c2cn(-c3ccc(Br)cc3)c3[n+]2CCCS3)cc1	.	2.6µM*	5%	?	0%
O=C(N/N=C/c1ccc(Cl)cc1)c1sccc1OCc1ccc(F)cc1	2%	?	5%	9.3µM*	2%
O=C(COC(=O)Cc1c(F)cccc1Cl)NC1CCS(=O)(=O)C1 (stereo unspecified)	.	-12%	13%	0%	6%
COc1ccccc1C(=O)NNC(=S)NC(=O)c1cc(OC)c(OC)c(OC)c1	-4%	-12%	12%	13µM*	0%
CC(=O)Nc1ccc(NC(=O)c2c(C)nn(Cc3ccccc3Cl)c2C)cc1	-4%	-8%	-4%	-17%	-7%
CC(=O)Nc1sc2c(c1C(N)=O)CCCC2	-5%	8%	-18%	4%	-3%
COc1cccc(CNC(=O)c2ccccc2-c2ccccc2)c1	5%	1%	-3%	?	1%
CC(C)CN(CC(C)C)CC(O)COc1ccc([N+](=O)[O-])cc1 (stereo unspecified)	2%	12µM*	-8%	-81%	2%
Cc1ccc(-n2nc3c(N4CCC(C(=O)NCc5cccc(F)c5)CC4)nnc(C)c3c2C)cc1	8%	?	12%	4.1µM*	-2%
CC(C)C[C@H](NC(=O)c1[nH]cnc1C(=O)N[C@H](C)c1ccccc1)C(=O)OCc1ccccc1	?	?	-10%	?	0%
Cc1c(C(=O)OC(C)C)sc(NC(=O)C2CCCO2)c1C(=O)OC(C)C (stereo unspecified)	18%	.	4%	9.3µM*	3%
CN(C)S(=O)(=O)c1cccc(COc2ccccc2C(=O)Nc2ccccc2)c1	3%	10µM*	-6%	9.3µM*	-6%
CC1(C(=O)N2CC3(CC(c4cccc(NC(=O)COc5ccc(Cl)cc5)c4)=NO3)C[C@@H]2C(N)=O)CC1 (stereo partly specified)	-4%	13µM*	3%	?	-2%
CCN1CCc2nc(N)sc2C1	.	-3%	-22%	-5%	0%
CCOc1ccc(N2C(=O)CC(N(C)Cc3ccccc3)C2=O)cc1 (stereo unspecified)	-81%	-9%	35µM*	9%	-126%
O=C(Nc1ccccc1)c1cccc(C(F)(F)F)c1	-3%	42%	-1%	3%	-8%
NNC(=O)Cc1cccc2ccc(Cl)cc12	.	.	-2%	.	.
